Results from PubChem BioAssay (NCI).
Compounds without any hit were thinned out: in the full panel of roughly 83,000, 20% have a hit.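 A percent growth of 40 corresponds to 60% growth inhibition; 0 means no net growth; -100 means all cells died. Active threshold: below 10.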 Unmarked numbers belong to inactive results. Active and inactive are the calls of the source.

Columns and labels:
Assay in all cases: NCI-60 one-dose screen, 48 h (100 = growth as untreated, 0 = no growth, -100 = all killed)
Details in all cases: 10 µM unless noted
SR leukemia = tested on: SR leukemia
RPMI-8226 leukemia = tested on: RPMI-8226 leukemia
OVCAR-8 ovarian = tested on: OVCAR-8 ovarian
OVCAR-5 ovarian = tested on: OVCAR-5 ovarian
OVCAR-4 ovarian = tested on: OVCAR-4 ovarian
SK-OV-3 ovarian = tested on: SK-OV-3 ovarian
IGROV1 ovarian = tested on: IGROV1 ovarian
OVCAR-3 ovarian = tested on: OVCAR-3 ovarian
HS 578T breast = tested on: HS 578T breast
NCI/ADR-RES ovarian = tested on: NCI/ADR-RES ovarian
T-47D breast = tested on: T-47D breast
BT-549 breast = tested on: BT-549 breast
MDA-MB-435 melanoma = tested on: MDA-MB-435 melanoma
SW-620 colon = tested on: SW-620 colon
MCF7 breast = tested on: MCF7 breast
HCT-116 colon = tested on: HCT-116 colon
HCC-2998 colon = tested on: HCC-2998 colon
KM12 colon = tested on: KM12 colon

Row | SMILES | growth (SR leukemia) | growth (RPMI-8226 leukemia) | growth (OVCAR-8 ovarian) | growth (OVCAR-5 ovarian) | growth (OVCAR-4 ovarian) | growth (SK-OV-3 ovarian) | growth (IGROV1 ovarian) | growth (OVCAR-3 ovarian) | growth (HS 578T breast) | growth (NCI/ADR-RES ovarian) | growth (T-47D breast) | growth (BT-549 breast) | growth (MDA-MB-435 melanoma) | growth (SW-620 colon) | growth (MCF7 breast) | growth (HCT-116 colon) | growth (HCC-2998 colon) | growth (KM12 colon)
1 | CC(C)(C)n1cc(-c2ccnc(NCCCNS(=O)(=O)c3cccc4ccccc34)c2)c(-c2cccc(O)c2)n1 | -1.59% (active) | -34.8% (active) | 30.6% | 48.4% | 36.5% | 71.4% | 41.7% | 43.6% | 36.6% | 36.5% | 7.41% (active) | 39.8% | 36.4% | 16.3% | 11.5% | 29.4% | -49.4% (active) | 14.3%
2 | Cn1c2c(Cl)c(Cl)ccc2c2ccn3c(=O)c4ccccc4nc3c21 | 75.9% | 98.8% | 95.5% | 96.8% | 92.1% | 88.9% | 54.4% | 113% | 103% | 99.4% | 85% | 86.4% | 98.3% | 99.1% | 96.2% | 90% | 100% | 103%
3 | N#Cc1c2c(nc3n[nH]c(N)c13)CCCC2 | 93.6% | 100% | 111% | 93.8% | 101% | 116% | 109% | 100% | 117% | 105% | 98% | 130% | 106% | 96% | 110% | 101% | 92.6% | 111%
4 | CC/C=C\C[C@H](O)C/C=C1/C(=O)C=C[C@@H]1C/C=C\CCCC(=O)OC(C)C | -27% (active) | -21.6% (active) | 5.63% (active) | 9.35% (active) | 23.3% | 16.4% | -2.92% (active) | -39.6% (active) | 53.9% | 6.4% (active) | 6.79% (active) | -18.3% (active) | 2.16% (active) | 0.553% (active) | 3.64% (active) | -70.1% (active) | -88% (active) | -62.2% (active)
5 | COc1ccc(-c2csc(NC(=O)CN3CCN(c4cc5c(cc4F)c(=O)c(C(=O)O)cn5C4CC4)CC3)n2)cc1 | 16.7% | -9.43% (active) | 9.73% (active) | 37.4% | 40.8% | -4.37% (active) | 38.5% | 12.7% | 16.5% | 60.7% | 16.6% | 9.62% (active) | 14.4% | 16% | 12.8% | 9.62% (active) | 36.4% | 15.3%
6 | CC(=O)C1=C(O)C=C2Oc3c(C(=O)/C=C/c4cc(Cl)cc(Cl)c4)c(O)c(C)c(O)c3[C@]2(C)C1=O | -20.5% (active) | -22.1% (active) | -24.3% (active) | 0.163% (active) | 8.73% (active) | -24.4% (active) | -13.8% (active) | -28.6% (active) | -16.6% (active) | -40.9% (active) | -24.4% (active) | -19.9% (active) | -42.2% (active) | 0.897% (active) | -10.6% (active) | -15.9% (active) | -46.9% (active) | -6.77% (active)
7 | COc1ccc(/C=N\NC(=O)CN2CCN(c3cc4c(cc3F)c(=O)c(C(=O)N/N=C/c3ccc(OC)cc3)cn4C3CC3)CC2)cc1 | 72.1% | 69.4% | 92.2% | 122% | 80.7% | 112% | 72% | 85.2% | 92.4% | 88.2% | 82.5% | 88.5% | 90.3% | 101% | 73.2% | 88.8% | 102% | 89.8%
8 | CCCCN(CCCC)Cc1c(C)[nH]c2cc(OC)ccc2c1=O | 92.8% | 99.7% | 91.9% | 119% | 106% | 92.2% | 113% | 96.6% | 103% | 104% | 95.7% | 108% | 104% | 101% | 94.8% | 95.2% | 94.6% | 104%
9 | CCC(c1ccccc1)C(CC)c1ccc(O)c(O)c1 (stereo not drawn) | 55.3% | 102% | 102% | 115% | 82.4% | 112% | 96.5% | 86% | 87.1% | 96.1% | 80.5% | 110% | 95% | 97.3% | 98.7% | 88.2% | 97.5% | 90.9%
10 | COc1cc(-c2cc(-c3nc4ccc(Cl)cc4[nH]3)[nH]n2)cc(OC)c1OC | 41.9% | 9.58% (active) | 3.73% (active) | 97.3% | 32.2% | 61.7% | 44.3% | 57.8% | 84.2% | 20% | 0.183% (active) | 22.4% | 39.5% | 78.7% | 47% | 49.4% | 89% | 47%
11 | COc1ccc(-c2nc(Nc3cc(C)[nH]n3)c3ccccc3n2)cc1 | 23.7% | 50.7% | 83.8% | 59.8% | 60.1% | 53.1% | 1.47% (active) | 52.2% | 2.72% (active) | 74.3% | 28.6% | 51.7% | 26.6% | 35.4% | 22.1% | 29.5% | 74.2% | 18.3%
12 | CC(=O)C1=C(O)C=C2Oc3c(C(=O)/C=C/c4ccccc4)c(O)c(C)c(O)c3[C@]2(C)C1=O | 30.3% | 34.9% | 14% | 78.7% | 55.4% | 40.9% | 37.1% | 27.5% | 50% | 16.9% | 47.1% | 49.6% | 46.3% | 49.9% | 44.1% | 30.9% | 32.6% | 33.6%
13 | CCN(CC)CCCC(C)Nc1ccnc2c(OC)cccc12 (stereo not drawn) | 97.3% | 103% | 106% | 102% | 111% | 117% | 109% | 146% | 127% | 110% | 119% | 118% | 118% | 115% | 101% | 112% | 115% | 113%
14 | C=C1CC2(OC1=O)C(=O)N(CCCCCCCCCCCCN1C(=O)C3(CC(=C)C(=O)O3)c3ccccc31)c1ccccc12 (stereo not drawn) | 2.62% (active) | 3.98% (active) | 57% | 99.9% | 88.9% | 105% | 64.8% | 66.8% | 91.1% | 83.2% | 64.8% | 84% | 73.1% | 26.1% | 38% | 61.3% | 92.8% | 93.6%
15 | O=C1/C(=C/c2ccc(Cl)cc2Cl)CN(S(=O)(=O)c2ccccc2)C/C1=C\c1ccc(Cl)cc1Cl | -11.6% (active) | -21.9% (active) | 13.6% | -3.2% (active) | 22.6% | 44.7% | -24.3% (active) | -36.4% (active) | 37.9% | 20.5% | 23.7% | -72.8% (active) | 3.98% (active) | -15.2% (active) | 13.9% | -84% (active) | -15.3% (active) | -57.2% (active)
16 | Nc1nc2c(c3ncccc13)C(c1ccc(Cl)c(Cl)c1)Cc1ncccc1-2 (stereo not drawn) | 0.136% (active) | 15.8% | 34.2% | 81.3% | 67.6% | 19.7% | 50.8% | -8.92% (active) | 31.5% | 4% (active) | 16% | 31.1% | 6.95% (active) | 21.7% | 12.2% | 18.4% | 41.7% | 21.5%
